What all share (set-up): scale not given: direction of the effect not stated beside the values
In assay [1] the target is Protein translocase subunit SecA (Escherichia coli (strain K12)) (UniProt P10408). Nature of the assay: Assay to Identify E. coli SecA ATPase Inhibitors. The settings on record: 30 µM. It is filed as functional.
The target of assay [2] is T1, Ubiquitin-activating enzyme e1, putative (Leishmania donovani (strain BPK282A1)) (UniProt E9BSI1).
T1 sequence (whole entry): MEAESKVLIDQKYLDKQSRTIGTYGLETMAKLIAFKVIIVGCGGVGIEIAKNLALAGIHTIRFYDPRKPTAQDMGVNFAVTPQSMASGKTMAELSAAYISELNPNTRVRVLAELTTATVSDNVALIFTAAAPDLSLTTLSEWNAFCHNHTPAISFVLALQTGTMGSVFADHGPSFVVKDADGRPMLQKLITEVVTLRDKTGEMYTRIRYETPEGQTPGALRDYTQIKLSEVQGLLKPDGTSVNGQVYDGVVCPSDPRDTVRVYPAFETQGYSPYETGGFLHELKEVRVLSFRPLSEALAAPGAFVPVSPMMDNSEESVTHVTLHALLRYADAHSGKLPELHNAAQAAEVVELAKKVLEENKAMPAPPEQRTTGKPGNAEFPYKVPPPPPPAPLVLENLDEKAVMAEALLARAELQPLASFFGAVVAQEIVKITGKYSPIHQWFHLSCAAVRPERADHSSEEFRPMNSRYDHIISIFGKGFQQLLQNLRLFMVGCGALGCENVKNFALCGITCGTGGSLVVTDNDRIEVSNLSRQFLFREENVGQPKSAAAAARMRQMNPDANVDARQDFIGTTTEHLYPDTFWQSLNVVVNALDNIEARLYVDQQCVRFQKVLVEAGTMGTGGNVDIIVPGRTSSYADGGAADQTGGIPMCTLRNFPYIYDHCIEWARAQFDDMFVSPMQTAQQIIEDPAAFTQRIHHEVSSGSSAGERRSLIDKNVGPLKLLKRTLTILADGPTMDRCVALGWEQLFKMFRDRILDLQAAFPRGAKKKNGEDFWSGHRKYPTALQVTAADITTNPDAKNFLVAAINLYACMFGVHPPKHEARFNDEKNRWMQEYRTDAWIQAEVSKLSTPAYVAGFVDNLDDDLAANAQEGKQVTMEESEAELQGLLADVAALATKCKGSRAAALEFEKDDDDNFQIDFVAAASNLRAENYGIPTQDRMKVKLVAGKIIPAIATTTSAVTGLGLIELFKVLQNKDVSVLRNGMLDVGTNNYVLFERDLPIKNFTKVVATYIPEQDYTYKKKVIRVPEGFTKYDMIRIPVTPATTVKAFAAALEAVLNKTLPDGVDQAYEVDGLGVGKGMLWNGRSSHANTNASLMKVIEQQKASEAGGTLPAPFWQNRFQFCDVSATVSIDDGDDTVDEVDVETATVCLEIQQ
As to the kind of experiment: Leishmania donovani Ubiquitin Activating Enzyme (LdE1). In kind it is functional. The settings on record: 30 µM.

Assay [3] addresses Sialic acid-binding Ig-like lectin 9 (Homo sapiens) (UniProt Q9Y336). Nature of the assay: Hs-Siglec9 ALPHAscreen SOP 20170721. As to conditions: 10 µM. Background: In Alpha technology, singlet oxygen from a donor bead excites a nearby acceptor bead.
Assay [4] has as its system Trypanosoma cruzi. As to the kind of experiment: Trypanosoma cruzi phosphomannomutase and mannose-1-phosphate guanylyltransferase assay. It is filed as functional. The settings on record: 10 µM.
In assay [5] the target is T2, Arginase-2, mitochondrial (Homo sapiens) (UniProt P78540).
T2 sequence (whole entry): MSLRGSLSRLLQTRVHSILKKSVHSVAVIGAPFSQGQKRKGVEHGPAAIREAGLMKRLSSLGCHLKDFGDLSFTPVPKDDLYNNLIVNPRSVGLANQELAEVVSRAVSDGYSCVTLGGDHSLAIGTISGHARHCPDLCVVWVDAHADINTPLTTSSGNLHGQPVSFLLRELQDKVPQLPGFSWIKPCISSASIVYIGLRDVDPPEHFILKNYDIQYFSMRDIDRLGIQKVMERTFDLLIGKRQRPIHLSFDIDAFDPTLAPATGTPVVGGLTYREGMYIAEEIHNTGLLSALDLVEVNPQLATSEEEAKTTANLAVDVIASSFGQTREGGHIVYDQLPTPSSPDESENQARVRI
As to the kind of experiment: in vitro enzyme assay to detect the production of urea directly proportional to the activity of Arginase II. Note: in the data most compounds retested in dose-response had high values. The settings on record: 33.3 µM. It is filed as functional.

Assay [6] addresses T3, Proteasome subunit beta (Trypanosoma cruzi) (UniProt O96673).
T3 sequence (whole entry): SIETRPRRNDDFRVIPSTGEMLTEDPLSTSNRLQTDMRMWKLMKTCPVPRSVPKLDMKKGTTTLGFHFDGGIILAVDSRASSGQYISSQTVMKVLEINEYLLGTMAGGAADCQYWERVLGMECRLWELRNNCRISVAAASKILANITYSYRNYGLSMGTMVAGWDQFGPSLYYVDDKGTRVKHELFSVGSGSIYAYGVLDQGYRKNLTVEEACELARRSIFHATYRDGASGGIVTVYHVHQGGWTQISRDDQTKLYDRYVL
As to the kind of experiment: Trypanosoma cruzi proteasome chymotrypsin-like activity (TcProtChymo) assay. Note: in the data most compounds retested in dose-response had high values. In kind it is functional. As to conditions: 9.37 µM.

The species named for assay [7] is Homo sapiens. As to the kind of experiment: To identify inhibition of the IFN signalling (Jak-Stat) pathway via expression of an eGFP reporter gene under the control of an IFN-stimulated response element (ISRE) containing MxA promoter. In kind it is functional. As to conditions: 30 µM. Background: A reporter such as luciferase makes a cellular process visible.
For assay [8], the target named is T4, Tyrosyl-tRNA synthetase, putative (Trypanosoma cruzi (strain CL Brener)) (UniProt Q4DSP6).
T4 sequence (whole entry): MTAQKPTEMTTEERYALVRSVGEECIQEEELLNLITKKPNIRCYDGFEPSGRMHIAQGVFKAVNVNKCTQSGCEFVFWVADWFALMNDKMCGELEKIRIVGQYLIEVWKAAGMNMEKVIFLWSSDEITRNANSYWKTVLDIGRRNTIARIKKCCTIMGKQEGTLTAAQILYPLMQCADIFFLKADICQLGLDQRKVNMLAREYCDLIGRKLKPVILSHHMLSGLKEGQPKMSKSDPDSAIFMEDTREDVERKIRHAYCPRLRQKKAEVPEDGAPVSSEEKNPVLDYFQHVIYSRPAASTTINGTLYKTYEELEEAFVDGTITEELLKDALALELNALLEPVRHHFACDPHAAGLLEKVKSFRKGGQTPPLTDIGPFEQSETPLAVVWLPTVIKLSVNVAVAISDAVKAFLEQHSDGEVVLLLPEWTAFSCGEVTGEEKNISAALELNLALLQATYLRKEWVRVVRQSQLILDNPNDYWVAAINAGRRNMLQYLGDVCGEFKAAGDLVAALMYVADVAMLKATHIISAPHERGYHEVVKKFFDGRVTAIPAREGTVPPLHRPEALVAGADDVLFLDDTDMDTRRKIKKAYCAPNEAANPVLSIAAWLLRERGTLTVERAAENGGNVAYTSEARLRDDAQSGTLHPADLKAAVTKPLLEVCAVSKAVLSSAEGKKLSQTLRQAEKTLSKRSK
As to the kind of experiment: Trypanosoma cruzi tyrosyl tRNA synthetase (TcYRS) _High Tyrosine SOP. Note: in the data most compounds retested in dose-response had high values. As to conditions: 30 µM. In kind it is functional.

For assay [9], the target named is T4, Tyrosyl-tRNA synthetase, putative (Trypanosoma cruzi (strain CL Brener)). Nature of the assay: Trypanosoma cruzi tyrosyl tRNA synthetase (TcYRS) SOP. As to conditions: 30 µM. In kind it is functional.
For assay [10], the target named is Chromo domain-containing protein 1 (Saccharomyces cerevisiae (strain ATCC 204508 / S288c) (Baker's yeast)) (UniProt P32657). Nature of the assay: ScCHD-1 Enzyme Inhibition Assay. Note: in the data most compounds retested in dose-response had high values. It is filed as functional. As to conditions: 30 µM.

For part of these data: Entries with a potency or affinity are not part of this list.

Sialic acid-binding Ig-like lectin 9 (Homo sapiens), sequence (Q9Y336 whole entry): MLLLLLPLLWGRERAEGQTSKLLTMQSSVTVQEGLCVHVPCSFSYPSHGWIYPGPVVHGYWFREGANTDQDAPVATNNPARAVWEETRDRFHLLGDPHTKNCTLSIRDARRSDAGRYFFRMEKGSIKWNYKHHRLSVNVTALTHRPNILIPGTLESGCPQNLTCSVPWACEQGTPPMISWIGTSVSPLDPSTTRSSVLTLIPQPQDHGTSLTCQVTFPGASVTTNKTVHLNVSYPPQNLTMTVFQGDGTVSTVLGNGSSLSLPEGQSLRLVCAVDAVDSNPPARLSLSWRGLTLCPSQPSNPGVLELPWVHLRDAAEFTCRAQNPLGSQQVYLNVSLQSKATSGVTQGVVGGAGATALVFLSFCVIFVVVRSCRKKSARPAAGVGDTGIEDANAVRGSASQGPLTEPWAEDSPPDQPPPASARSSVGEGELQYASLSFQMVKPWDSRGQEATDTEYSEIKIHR
Chromo domain-containing protein 1 (Saccharomyces cerevisiae (strain ATCC 204508 / S288c) (Baker's yeast)), sequence (P32657 whole entry, the tested form may be a part): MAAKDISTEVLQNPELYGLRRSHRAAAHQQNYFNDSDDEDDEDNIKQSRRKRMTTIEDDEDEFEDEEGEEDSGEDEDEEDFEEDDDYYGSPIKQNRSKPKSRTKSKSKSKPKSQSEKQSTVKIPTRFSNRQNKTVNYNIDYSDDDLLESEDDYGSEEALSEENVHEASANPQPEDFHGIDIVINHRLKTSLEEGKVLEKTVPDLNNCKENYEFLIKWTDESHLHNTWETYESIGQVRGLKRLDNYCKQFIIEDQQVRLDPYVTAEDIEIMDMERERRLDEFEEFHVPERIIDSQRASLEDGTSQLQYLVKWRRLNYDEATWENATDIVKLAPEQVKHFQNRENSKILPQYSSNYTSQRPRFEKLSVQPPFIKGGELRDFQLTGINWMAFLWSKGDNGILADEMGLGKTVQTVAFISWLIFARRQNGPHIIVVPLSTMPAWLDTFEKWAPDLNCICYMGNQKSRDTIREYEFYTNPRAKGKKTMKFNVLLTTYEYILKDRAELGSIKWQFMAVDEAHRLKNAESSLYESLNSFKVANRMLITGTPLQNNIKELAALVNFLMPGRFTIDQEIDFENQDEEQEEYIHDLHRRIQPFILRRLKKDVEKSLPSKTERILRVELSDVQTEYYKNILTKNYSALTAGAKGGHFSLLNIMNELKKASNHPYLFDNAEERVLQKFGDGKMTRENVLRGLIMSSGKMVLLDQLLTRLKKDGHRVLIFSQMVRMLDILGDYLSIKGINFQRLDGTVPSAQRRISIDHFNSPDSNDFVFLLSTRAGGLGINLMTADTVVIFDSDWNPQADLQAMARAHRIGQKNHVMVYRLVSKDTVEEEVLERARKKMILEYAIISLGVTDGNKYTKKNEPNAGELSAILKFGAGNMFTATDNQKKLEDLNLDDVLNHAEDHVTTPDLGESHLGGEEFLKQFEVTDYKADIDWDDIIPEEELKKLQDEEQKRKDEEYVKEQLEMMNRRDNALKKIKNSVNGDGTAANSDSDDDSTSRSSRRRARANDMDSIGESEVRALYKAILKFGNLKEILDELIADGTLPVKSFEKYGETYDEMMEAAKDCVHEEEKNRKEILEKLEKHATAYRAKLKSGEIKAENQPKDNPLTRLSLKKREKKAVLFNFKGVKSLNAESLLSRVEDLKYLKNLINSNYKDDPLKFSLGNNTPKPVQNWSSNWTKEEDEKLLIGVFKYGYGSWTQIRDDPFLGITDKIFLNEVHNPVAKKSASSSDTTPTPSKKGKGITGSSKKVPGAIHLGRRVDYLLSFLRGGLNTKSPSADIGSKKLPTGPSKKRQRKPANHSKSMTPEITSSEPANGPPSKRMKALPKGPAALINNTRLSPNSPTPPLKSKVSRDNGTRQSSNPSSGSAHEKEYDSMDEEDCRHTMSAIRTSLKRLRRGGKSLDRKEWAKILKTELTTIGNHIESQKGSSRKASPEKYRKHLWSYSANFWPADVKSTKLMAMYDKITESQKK
Protein translocase subunit SecA (Escherichia coli (strain K12)), sequence (P10408 whole entry): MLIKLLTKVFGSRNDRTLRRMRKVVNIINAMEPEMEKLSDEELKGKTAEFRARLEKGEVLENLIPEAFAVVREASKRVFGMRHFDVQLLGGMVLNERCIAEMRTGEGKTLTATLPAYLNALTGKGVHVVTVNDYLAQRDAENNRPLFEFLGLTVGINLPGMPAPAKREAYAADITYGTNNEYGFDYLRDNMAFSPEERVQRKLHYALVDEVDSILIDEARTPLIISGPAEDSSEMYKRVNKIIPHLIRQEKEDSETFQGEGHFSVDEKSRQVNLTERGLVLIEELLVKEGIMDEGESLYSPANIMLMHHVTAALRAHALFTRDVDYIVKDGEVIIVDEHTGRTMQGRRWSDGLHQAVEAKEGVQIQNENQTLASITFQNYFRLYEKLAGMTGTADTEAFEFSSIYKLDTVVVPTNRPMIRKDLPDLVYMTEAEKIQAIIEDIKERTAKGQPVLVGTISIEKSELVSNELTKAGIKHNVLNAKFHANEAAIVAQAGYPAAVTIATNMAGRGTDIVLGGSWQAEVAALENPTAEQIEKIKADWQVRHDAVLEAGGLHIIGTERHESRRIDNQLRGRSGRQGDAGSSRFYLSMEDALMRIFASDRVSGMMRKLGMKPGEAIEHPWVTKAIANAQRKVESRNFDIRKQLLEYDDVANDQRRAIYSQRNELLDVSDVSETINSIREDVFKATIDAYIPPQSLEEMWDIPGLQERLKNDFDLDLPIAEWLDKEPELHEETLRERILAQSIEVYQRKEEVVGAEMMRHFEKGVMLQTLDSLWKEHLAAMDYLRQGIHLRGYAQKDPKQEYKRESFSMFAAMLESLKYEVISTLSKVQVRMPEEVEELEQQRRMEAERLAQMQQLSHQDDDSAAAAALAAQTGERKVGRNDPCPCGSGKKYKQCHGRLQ

Turning to `CN1CCN(C[C@@H]2CN(C(=O)c3ccccc3C#N)C[C@@H]2CO)CC1`, the Percent Effect in assay [1] is -3.4%; in [2] it was 10.8%; in assay [3], 10.3%; in assay [4] it was 7.86%; in assay [5], 0.35%; in assay [6], 3.42%. For the same compound, the Percent Effect in assay [7] was determined as 7.14%; in [8], 4.79%; in [9], 9.76%; in assay [10] it was 0.408%.

Regarding `Cc1noc(C(C)C)c1C(=O)NCCCOC(C)C`, the Percent Effect in assay [1] is 0.204%; in [2], 2.6%; in [3], 15.3%; in [4], 0.373%; in assay [5], -2.25%; in [6], 6.67%. For the same compound, the Percent Effect was -3.84% in assay [7], 0.98% in [8], 9.41% in assay [9] and -6.89% in assay [10].

As for `CC(NC(=O)N(C)CCCOc1ccc(F)cc1)c1nncn1C` (centres undefined), the Percent Effect in [1] was -2.67%; in [2], 8%; in assay [3], -3.38%; in assay [4], 0.803%; in [5], 5.76%; in assay [6], 17.4%. Moreover, the Percent Effect in [7] was 8.6%; in assay [8], 4.74%; in assay [9], 10.3%; in assay [10], -10.2%.

As to `CCOc1ccc(Cl)c(C(=O)N(C)C)n1`, the Percent Effect was -2.43% in assay [1]; 15.4% in assay [2]; -11.2% in assay [3]; -3.66% in assay [4]; 2.05% in assay [5]; 14.2% in [6]. Besides, the Percent Effect in assay [7] is 30.8%; in [8], 4.31%; in assay [9], 13.2%; in assay [10], -2.78%.

With `CCn1cnnc1CNC(=O)N1CCC(C(=O)NC)CC1`, the Percent Effect in assay [1] is -5.88%; in assay [2] it was 5.33%; in [3], 0.795%; in assay [4], -4.42%; in [5], -2.66%; in assay [6], 1.78%. Also, the Percent Effect in assay [7] is 10.8%; in [8], -0.526%; in assay [9] it was 2.56%; in [10] it was -6.68%.

Turning to `OCC1CCCCN1c1ccc(-c2nc(-c3ccccc3F)no2)cn1` (centres undefined), the Percent Effect in assay [1] was -2.19%; in [2], -5.41%; in assay [3] it was 7.51%; in assay [4] it was 5.14%; in assay [5], 16.4%; in assay [7], 1.31%. In addition, the Percent Effect in assay [8] was -0.532%; in assay [9], 4.88%; in assay [10], 86.3%.

Consider `CCOc1ccc(CN2CCN(C(=O)c3ccc(C)n3C)CC2)cc1`, for which the Percent Effect in assay [1] was -2.75%; in assay [2], 5.33%; in assay [3] it was 3.18%; in [4], 1.41%; in [5] it was -4.43%; in [6] it was 12.1%. For the same compound, the Percent Effect in [7] is 8.63%; in [8], 6.84%; in [9], 15.4%; in assay [10], -10.5%.

Take `Cc1cn2c(n1)CCC(NC(=O)c1c[nH]c(C)n1)C2` (centres undefined): the Percent Effect in assay [1] was -6.87%; in assay [2], -10.7%; in assay [3], 1.48%; in assay [4], 3.61%; in assay [5], 0%; in assay [6], 10.9%. The Percent Effect was 17.2% in assay [7], 3.68% in assay [8], 7.69% in assay [9] and -13.6% in assay [10].

For the compound `Cc1ccc(OCC(=O)NS(=O)(=O)c2c(C)noc2C)cc1C`, the Percent Effect in [1] is -7.75%; in [2] it was -5.13%; in [3], -10.8%; in assay [4] it was -1.41%; in [5], 0.41%; in [6], 0.0853%. The Percent Effect in assay [7] is 17.7%; in assay [8], -5.26%; in assay [9], -6.02%; in [10], -0.0938%.

For the compound `Fc1ccc(CN2CCCC2c2cncc(-n3ccnc3)n2)cc1` (centres undefined), the Percent Effect in assay [1] is -2.01%; in assay [2], 9.33%; in assay [3] it was -0.339%; in [4], -0.986%; in assay [5] it was 0.885%; in assay [6], -1.97%. The Percent Effect was 3.29% in [7], 4.23% in [8], 12.5% in [9] and -24.9% in assay [10].
